Screens as filed in PubChem BioAssay.
Autofluor 339: intrinsic fluorescence of library compounds, ex339/em460 – biochemical, MLSMR library, data from DPM-DC assay, artefact control, profiling panel; compound autofluorescence, ex339/em460 nm, NADH buffer; hits give high values; 1 = no-compound wells, NADH background; fluorescence fold increase at 10 µM; 65,000 compounds, 5.5% hits;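 active = at 10 µM, mean starting fluorescence two-fold or more over control wells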;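 note: signal is the first read of a kinetic run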
Spn DPM-DC inh: S. pneumoniae DPM-DC inhibition; purified DPM-DC, PK/LDH coupled NADH fluorescence; calls only at 10 µM; 65,000 compounds, 0.49% hits; AID 556;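 active = the 320 compounds with the highest percent inhibition in the single-dose primary screen, excluding strongly autofluorescent ones, cut at about 32% in these data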;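 note: kinetic rate of NADH fluorescence loss reporting ADP formed by the decarboxylase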
NADH enzymes: inhibition of NAD/NADH coupling enzymes, library profiling; coupled PK/LDH NADH assays, four targets; IC50, µM (highest dose often 10 µM), for inactives: top-dose inhibition; 65,000 compounds, 0.02% hits; AID 774;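 active = single-dose screening hits from any of four coupled enzyme assays that gave an IC50 when retested across doses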;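 note: the DPM-DC format reads NADH fluorescence rather than 340 nm absorbance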
Spn PMK inh: blocks S. pneumoniae phosphomevalonate kinase | purified PMK, PK/LDH-coupled NADH absorbance 340 nm | inhibition, % at 10 µM | 65,000 compounds, 0.49% hits;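 active = top-ranked compounds by inhibition in the single 10 µM screen, taking a fixed number of the strongest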;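 note: 0% = full reaction with DMSO carrier and 100% = background rate without enzyme reaction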
Abs 340nm: compounds absorbing at 340 nm | compound absorbance at 340 nm, fold over control | fold change at 10 µM | 65,000 tested, under 10 active | AID 708;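 active = at 10 µM dose, initial 340 nm absorbance at least 2 fold that of control wells; inactive = change under 2 fold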;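 note: initial absorbance extrapolated from kinetic A340 decline of NADH oxidation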
MK inhibit: inhibitors of Streptococcus pneumoniae mevalonate kinase | purified MK, PK/LDH-coupled NADH absorbance 340 nm | inhibition, % at 10 µM | 65,000 compounds, 0.48% hits | AID 555;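 active = ranked among the strongest by inhibition in the single 10 µM screen, a fixed top-ranked set picked for dose follow-up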
* = called active by the depositor. Compounds with a hit are over-represented: about 6.8% of the library has one in this group of screens.

For O=C(c1cc2nc(-c3ccc(F)cc3)cc(C(F)(F)F)n2n1)N1CCCC1 the results were Autofluor 339 1.47, Spn DPM-DC inh active, NADH enzymes 17.0%, Spn PMK inh 9.0, Abs 340nm 1.05 and MK inhibit 6.0.
For NC(=O)c1cc2ccc(O)cc2oc1=Nc1ccccc1 the results were Autofluor 339 1.89, Spn DPM-DC inh inactive, NADH enzymes 9.0%, Spn PMK inh 8.0, Abs 340nm 1.07 and MK inhibit 7.0.
For O=C(CSc1nc2ccccc2c(=O)n1Cc1ccco1)NCc1ccccc1 the results were Autofluor 339 1.04, Spn DPM-DC inh inactive, NADH enzymes 3.0%, Spn PMK inh 0.0, Abs 340nm 1 and MK inhibit 7.0.
Cn1cc(C(=O)NCCc2ccccc2)c(=O)c2cc(S(=O)(=O)N3CCOCC3)ccc21 was read as Autofluor 339 1.11, Spn DPM-DC inh inactive, NADH enzymes 4.0%, Spn PMK inh 7.0, Abs 340nm 1.02 and MK inhibit 4.0.
For COc1ccc(C2/C(=C(/O)c3ccccc3)C(=O)C(=O)N2CC(C)O)c(OC)c1 (centres undefined) the results were Autofluor 339 1.07, Spn DPM-DC inh inactive, NADH enzymes 6.0%, Spn PMK inh 9.0, Abs 340nm 1.09 and MK inhibit 8.0.
For Cn1c(/N=C/c2ccc3c(c2)OCO3)nc2ccccc21 the results were Autofluor 339 2.09*, NADH enzymes 9.0%, Spn PMK inh 8.0, Abs 340nm 1.08 and MK inhibit 10.0.
`CCOc1ccc(OCC)c(NC(=O)CN2CCN(c3cccc(C)c3)CC2)c1` gave Autofluor 339 1.06, Spn DPM-DC inh inactive, NADH enzymes 24.0%, Spn PMK inh 0.0, Abs 340nm 1.08 and MK inhibit 71.0*.
CC(C)c1cc(C(=O)Nc2ccc3c(c2)OCO3)no1 was read as Autofluor 339 1.04, Spn DPM-DC inh inactive, NADH enzymes 2.0%, Spn PMK inh 4.0, Abs 340nm 1.04 and MK inhibit 3.0.
For O=C(NCc1cccnc1)C1c2ccccc2C(=O)N1C1CCCC1 (centres undefined) the results were Autofluor 339 1.08, Spn DPM-DC inh inactive, NADH enzymes 1.0%, Spn PMK inh 0.0, Abs 340nm 1.01 and MK inhibit 4.0.
`Cc1cccn2c(=O)c3cc(C(=O)NC(C)c4ccccc4)c(=N)n(CCCn4ccnc4)c3nc12` (centres undefined) gave Autofluor 339 3.84*, NADH enzymes 3.0%, Spn PMK inh 6.0, Abs 340nm 1.05 and MK inhibit 0.0.
For Nc1nnnn1CC(=O)OCc1cccc(Br)c1 the results were Autofluor 339 1.07, Spn DPM-DC inh inactive, NADH enzymes 2.0%, Spn PMK inh 1.0, Abs 340nm 1.03 and MK inhibit 6.0.
`COc1ccc(CNC(=O)C(C)OC(=O)c2cccn2C)cc1` (centres undefined) gave Autofluor 339 1.01, Spn DPM-DC inh inactive, NADH enzymes 3.0%, Spn PMK inh 7.0, Abs 340nm 1 and MK inhibit 2.0.
Screening Nc1c(S(=O)(=O)c2cccc(Cl)c2)c2nc3ccccc3nc2n1CCN1CCOCC1 returned Autofluor 339 3.88*, NADH enzymes 8.0%, Spn PMK inh 10.0, Abs 340nm 1.09 and MK inhibit 5.0.
Screening O=C(c1noc2c1CCCCC2)N1CCOCC1 returned Autofluor 339 0.91, Spn DPM-DC inh inactive, NADH enzymes 11.0%, Spn PMK inh 15.0, Abs 340nm 0.96 and MK inhibit 7.0.
For CCOC(=O)C1CCCN(C(=O)CCC(=O)Nc2ccc3nc(N4CCOCC4)cc(C)c3c2)C1 (centres undefined) the results were Autofluor 339 4.73*, NADH enzymes 9.0%, Spn PMK inh 10.0, Abs 340nm 1.04 and MK inhibit 8.0.
For Cc1cc(=O)c2cc(Cl)ccc2[nH]1 the results were Autofluor 339 1.09, Spn DPM-DC inh inactive, NADH enzymes 4.0%, Spn PMK inh 7.0, Abs 340nm 0.99 and MK inhibit 6.0.
Cc1oc2c(CN(C)C)c(O)ccc2c(=O)c1-c1ccc2ccccc2n1 was read as Autofluor 339 1.15, Spn DPM-DC inh inactive, NADH enzymes 1.0%, Spn PMK inh 0.0, Abs 340nm 1.18 and MK inhibit 4.0.
Screening CCN(CC)c1nc(N)c2c(N)n(-c3ccccc3C)c(=S)c(C#N)c2c1C#N returned Autofluor 339 1.79, Spn DPM-DC inh inactive, NADH enzymes 8.0%, Spn PMK inh 16.0, Abs 340nm 1.01 and MK inhibit 4.0.
For Cc1c(Cc2ccccc2)c(=O)oc2cc(OCc3nn[nH]n3)ccc12 the results were Autofluor 339 3.8*, NADH enzymes 4.0%, Spn PMK inh 8.0, Abs 340nm 1.13 and MK inhibit 0.0.
Screening O=C(c1ccco1)c1nnn(Cc2ccccc2)c1-c1ccccc1 returned Autofluor 339 1.05, Spn DPM-DC inh inactive, NADH enzymes 1.0%, Spn PMK inh 4.0, Abs 340nm 1.01 and MK inhibit 1.0.
Fc1ccc(-c2cc3nc(-c4ccccc4)cc(N4CCOCC4)n3n2)cc1 was read as Autofluor 339 2.11*, NADH enzymes 8.0%, Spn PMK inh 16.0, Abs 340nm 1.05 and MK inhibit 0.0.
Screening CC(C)(C)NC(=O)c1sccc1C(=O)O returned Autofluor 339 1.14, Spn DPM-DC inh inactive, NADH enzymes 4.0%, Spn PMK inh 13.0, Abs 340nm 1.02 and MK inhibit 0.0.
Screening NCC[C@H](O)C(=O)N[C@@H]1C[C@H](N)[C@@H](O[C@H]2O[C@H](CN)[C@@H](O)[C@H](O)[C@H]2O)[C@H](O)[C@H]1O[C@H]1O[C@H](CO)[C@@H](O)[C@H](N)[C@H]1O returned Autofluor 339 1.12, Spn DPM-DC inh inactive, NADH enzymes 1.0%, Spn PMK inh 0.0, Abs 340nm 1.03 and MK inhibit 4.0.
`COCCCn1c(=S)[nH]c2ccc(N3CCOCC3)cc2c1=O` gave Autofluor 339 3.82*, Spn DPM-DC inh active, NADH enzymes 17.0%, Spn PMK inh 15.0, Abs 340nm 1.04 and MK inhibit 4.0.
CC(C)(C)NS(=O)(=O)c1ccc(NS(=O)(=O)c2ccc(F)cc2)cc1 was read as Autofluor 339 1.08, Spn DPM-DC inh inactive, NADH enzymes 11.0%, Spn PMK inh 26.0*, Abs 340nm 1.06 and MK inhibit 7.0.
`Cc1oc2cc(O)ccc2c(=O)c1-c1cnn(-c2ccccc2)c1` gave Autofluor 339 2.51*, NADH enzymes 5.0%, Spn PMK inh 8.0, Abs 340nm 1 and MK inhibit 7.0.
For Cc1nc(N2CCN(S(=O)(=O)c3cccc4nonc34)CC2)c2c3c(sc2n1)CCCC3 the results were Autofluor 339 1.13, Spn DPM-DC inh inactive, NADH enzymes 5.0%, Spn PMK inh 7.0, Abs 340nm 1.06 and MK inhibit 7.0.
`COC(=O)c1cc(Cc2ccc(N)c(C(=O)OC)c2)ccc1N` gave Autofluor 339 2.15*, NADH enzymes 5.0%, Spn PMK inh 5.0, Abs 340nm 1.07 and MK inhibit 4.0.
